PubChem BioAssay AID1159580 (chemical genetic matrix, 2015)
In all, about 5,500 compounds went through this assay and about 2,000 (36%) were called active. About 18% were inconclusive and are not listed. The list shows a part of the results. Unmarked numbers belong to inactive results. Rule as the data show it: active = normalized growth mostly below about 0.91 (no sharp cut-off); inconclusive = no clear call, values can overlap the other calls; inactive = mostly above about 0.92.

Experiment: chemical genetic growth profiling, strain panel (AID 1159580);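 also: tested at 20 µM; growth read once vehicle control cultures reached saturation at 30 °C; 1 = growth at the plate median or of vehicle wells; lower values mean less growth of the strain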
Settings: S. cerevisiae deletion strains, growth OD
[1] = locus YAL040C, strain CLN3, stronger effect = lower value
[2] = locus YCL061C, strain MRC1 (second series), stronger effect = lower value
[3] = locus YDR363W, strain ESC2, stronger effect = lower value
[4] = locus YER002W, strain NOP16, stronger effect = lower value
[5] = locus YMR307W, strain GAS1, stronger effect = lower value
[6] = locus YNL175C, strain NOP13, stronger effect = lower value
[7] = locus YNL197C, strain WHI3, stronger effect = lower value
[8] = locus YNL224C, strain SQS1, stronger effect = lower value
[9] = locus YOR083W, strain WHI5 (second series), stronger effect = lower value
[10] = locus YPL055C, strain LGE1, stronger effect = lower value
[11] = locus YGR229C, strain SMI1, stronger effect = lower value
[12] = locus YJR075W, strain HOC1, stronger effect = lower value
[13] = locus YNL128W, strain TEP1, stronger effect = lower value
[14] = locus YNL153C, strain GIM3, stronger effect = lower value
[15] = locus YPL241C, strain CIN2, stronger effect = lower value

| SMILES | normalized growth [1] | normalized growth [2] | normalized growth [3] | normalized growth [4] | normalized growth [5] | normalized growth [6] | normalized growth [7] | normalized growth [8] | normalized growth [9] | normalized growth [10] | normalized growth (locus YAL013W, strain DEP1, stronger effect = lower value) | normalized growth [11] | normalized growth [12] | normalized growth [13] | normalized growth [14] | normalized growth (locus YNL322C, strain KRE1, stronger effect = lower value) | normalized growth [15] |
| --- | --- | --- | --- | --- | --- | --- | --- | --- | --- | --- | --- | --- | --- | --- | --- | --- | --- |
| C=CCN1C[C@@H](C)N([C@H](c2ccc(C(=O)N(CC)CC)cc2)c2cccc(OC)c2)C[C@@H]1C | 1.04 | 1 | 0.992 | 0.999 | 1.03 | 0.995 | 1.01 | 1.02 | 1.02 | 1.01 |  |  |  |  |  |  |  |
| CP(=O)(O)C1=CCNCC1 | 1 | 1 | 0.997 | 0.997 | 1 | 1.01 | 1.02 | 1.01 | 0.987 |  | 1.03 | 1.02 | 1.01 | 0.996 | 0.999 | 1.01 | 1 |
| O=c1onc2cnc3ccccc3n12 | 0.984 | 0.983 | 0.893 | 1 | 0.977 | 0.999 | 0.989 | 0.987 | 0.961 | 0.801 (active) |  | 0.939 | 0.958 | 0.967 | 0.777 (active) |  | 0.999 |
